Most compounds without a hit are left out; they make up all but 3.5% or so of the library.
FBW7 activator: human FBW7 E3 ligase activation, primary screen | 650,000 compounds, 0.13% hits | AlphaScreen FBW7–phospho-cyclin E peptide binding, activator screen | normalized activity (activation), % at 26.1 µM | Q969H0 | AID 1259310; in the data active means normalized activity above about 1.9%;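 further: purified mutant Fbw7 with reduced substrate affinity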
MITF primary: blocks human microphthalmia-associated transcription factor. O75030. AlphaScreen MITF homodimerization, bead proximity signal. inhibition, % at 2.6 µM. 650,000 compounds, 0.91% hits. AID 1259374; in the data active means inhibition above about 50%
GPR151 activ: activators of human GPR151; Q8TDV0; PathHunter beta-arrestin GPR151 cells, luminescence; activation, % at 11.2 µM; 650,000 compounds, 1% hits; in the data active means activation above about 4.9%
Target sequence (Q8TDV0 whole entry, looked up): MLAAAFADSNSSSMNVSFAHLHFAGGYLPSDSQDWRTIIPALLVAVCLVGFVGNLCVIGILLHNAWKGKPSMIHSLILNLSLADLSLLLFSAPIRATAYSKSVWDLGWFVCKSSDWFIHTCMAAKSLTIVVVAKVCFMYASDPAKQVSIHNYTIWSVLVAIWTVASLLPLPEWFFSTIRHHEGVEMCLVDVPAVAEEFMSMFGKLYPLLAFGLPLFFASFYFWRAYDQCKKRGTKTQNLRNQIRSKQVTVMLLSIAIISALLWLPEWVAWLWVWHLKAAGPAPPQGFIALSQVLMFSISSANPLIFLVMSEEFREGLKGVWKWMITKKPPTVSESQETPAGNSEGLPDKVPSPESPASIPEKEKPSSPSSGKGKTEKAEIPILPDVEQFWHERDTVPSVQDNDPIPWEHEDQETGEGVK
TEAD-YAP inh: TEAD-YAP interaction inhibition; AID 1259422; inhibition, % at 9.12 µM; HEK-TIYL cells, TEAD-Gal4/YAP UAS-luciferase luminescence; 640,000 compounds, 1.4% hits; in the data active means inhibition above about 32%
GPR151 confirm: human GPR151 activation, confirmation screen. activation, % at 11.2 µM. 6,700 tested, under 10 active. shares compounds with GPR151 activ. GPR151 PathHunter beta-arrestin cells, luminescence, 90 min; % of EA-reagent control over plate median;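 active means mean percent activation across replicates above the confirmation screen cutoff of 4.91%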
GPR119 counter: activates human GPR119 in a GPR151 counter-screen; shares compounds with GPR151 activ; GPR119 PathHunter beta-arrestin cells, luminescence, 90 min; 0 = compound-well median, 100 = enzyme-acceptor control; activation, % at 11.2 µM; 6,700 compounds, 0.3% hits;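 active means mean percent activation in the counterscreen above 29.09%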;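 further: counterscreen on off-target GPR119 to flag nonselective hits from the GPR151 activator screen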
Of the large screens only hits and unclear results are named; the others gave an inactive call (follow-up assays come after a bar, where shown).

COc1cccc(NC(=O)c2cccn(OCc3ccccc3F)c2=O)c1	GPR151 activ 6.2 | GPR151 confirm inactive | GPR119 counter inactive
CCCCn1c(=NC(=O)C(C)(C)C)c(C(=O)OCC)cc2c(=O)n3ccccc3nc21	GPR151 activ 5.3 | GPR151 confirm inactive | GPR119 counter inactive
COc1ccccc1N1CCN(C2CCCN(C(=O)C3(C(N)=O)CC3)C2)CC1 (stereo unspecified)	GPR151 activ 5.6 | GPR151 confirm inactive | GPR119 counter inactive
COc1ccc(Nc2nc(-c3cc(OC)c(OC)c(OC)c3)nc3ccccc23)cc1OC	none
CCOC(=O)c1nnn(CC(=O)NC(=O)Nc2cccc(CC)c2)c1C(=O)OCC	GPR151 activ 5.7 | GPR151 confirm inactive | GPR119 counter inactive
CN(CC(=O)N1CCC(Cc2ccccc2)CC1)S(=O)(=O)c1ccc2ccccc2c1	GPR151 activ 5.7 | GPR151 confirm inactive | GPR119 counter inactive
CC(NC(=O)/C(=C/c1ccc2c(c1)OCO2)NC(=O)c1ccco1)C(=O)O (stereo unspecified)	none
COc1cccc(NC(=O)C(NS(=O)(=O)c2ccc3nc(C)sc3c2)C(C)C)c1 (stereo unspecified)	none
COc1ccc(NC(=O)c2ccc3c(=O)n(C4CCCCC4)c(SCC(=O)c4ccccc4)nc3c2)cc1OC	none
Cc1cc(NC(=O)c2ccc3c(c2)C(=O)N(c2ccc([N+](=O)[O-])cc2)C3=O)no1	GPR151 activ 5.7 | GPR151 confirm inactive | GPR119 counter inactive
COc1ccccc1CNC(=O)c1nnn(Cc2ccccc2)c1N	GPR151 activ 13.6 | GPR151 confirm inactive | GPR119 counter inactive
CC(NS(=O)(=O)c1cc(Cl)ccc1Cl)C(N)=O (stereo unspecified)	GPR151 activ 5.2 | GPR151 confirm inactive | GPR119 counter inactive
O=C(Nc1ccc2nn(-c3ccccc3)nc2c1)C(F)(F)F	none
COc1ccccc1OCCCN1C(=O)C(=O)c2cc(Br)cc(C)c21	GPR151 activ 14 | GPR151 confirm inactive | GPR119 counter inactive
CCn1c(=O)n(-c2ccccc2C)c(=O)c2c3c(sc21)CN(C(C)=O)CC3	GPR151 activ 9.0 | GPR151 confirm inactive | GPR119 counter inactive
CC(C)CC(NCCC(O)c1ccccc1)C(=O)O (stereo unspecified)	GPR151 activ 8.3 | GPR151 confirm inactive | GPR119 counter inactive
O=C(NCc1cccc(C(F)(F)F)c1)c1ccc2nc(Nc3ccc(-n4ccnc4)cc3)sc2c1	none
COc1ccc(OC(C)C(=O)Nc2cc(Cl)ccc2C)cc1 (stereo unspecified)	GPR151 activ 9.3 | GPR151 confirm inactive | GPR119 counter inactive
COc1ccc(OCC(=O)N2CCN(C(=O)c3ccccc3)CC2)cc1	GPR151 activ 8.4 | GPR151 confirm inactive | GPR119 counter inactive
O=C(COC(=O)CCN1C(=O)c2cccc([N+](=O)[O-])c2C1=O)NCC(F)(F)F	GPR151 activ 6.0 | GPR151 confirm inactive | GPR119 counter inactive
COc1ccc2c(c1)C(=O)c1cc(OC)ccc1-2	none
O=C1NCC(O)=C1C=NCCO	GPR151 activ 6.2 | GPR151 confirm inactive | GPR119 counter inactive
COc1cccc(C2CC(=O)N3C(=C2C#N)SCC3(O)c2ccc(F)cc2)c1 (stereo unspecified)	none
COc1cccc(CNC(=O)c2cc3ccc(-c4ccncc4)cc3n2C)c1	GPR151 activ 7.8 | GPR151 confirm inactive | GPR119 counter inactive
Oc1c(Br)cc(Br)c2cccnc12	none
Cc1ccc(-n2c(C)cc(C(=O)COC(=O)Cn3nc(C)c([N+](=O)[O-])c3C)c2C)cc1C	none
COc1ccccc1CNc1ccc2c(c1)ncn2-c1ccc(C)cc1	none
N#CC1=C(N)Oc2n[nH]c(-c3cccc([N+](=O)[O-])c3)c2C12C(=O)Nc1ccccc12 (stereo unspecified)	none
O=C(Nc1ccccc1F)C1CCN(C(=O)Cc2ccccc2)CC1	GPR151 activ 5.4 | GPR151 confirm inactive | GPR119 counter inactive
Fc1ccccc1C1CCN(Cc2cccnc2)CC1	none
COC(=O)C1=C(C)NC(C)=C(C(=O)OC)C1C(=O)OCC(C)=O	none
COc1cccc2ccc(CN3CCN(C4CCN(C(C)C)CC4)C(CCO)C3)nc12 (stereo unspecified)	GPR151 activ 9.0 | GPR151 confirm inactive | GPR119 counter inactive
C=C(C)c1nc2ccc(-c3ccc4nc(C(=C)C)oc(=O)c4c3)cc2c(=O)o1	none
Clc1ccc(Nc2nc(NCc3ccco3)c3ccccc3n2)cc1	none
